From PubChem BioAssay (NCI)
This is part of a sample that, as a whole, favours compounds with a hit. Of some 83,000 tested, about 20% had one in any assay.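 Testing used 96-well plates and a 48-hour single-concentration exposure. Example: -40 means 40% of the starting cells died.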 Active and inactive are the calls of the source. How the source made its calls: active means growth percent below 10; inactive means the rest.

system: NCI-H460 lung; assay: NCI-60 one-dose screen, 48 h (100 = growth as untreated, 0 = no growth, -100 = all killed); settings: 10 µM unless noted

SMILES | growth
CC(C)CCC[C@@H](C)[C@H]1CC[C@H]2[C@@H](Nc3ccc(O)cc3)CCC[C@]12C | 104% (inactive)
O=C(Nc1ccccc1)Nc1cccc(Oc2nnc(Cl)c3ccccc23)c1 | 25.3% (inactive)
CCCCNC(=O)Oc1ccc2c(=O)c3sc4c(=O)c5ccccc5c(=O)c4c3c(=O)c2c1 | -74.6% (active)
COc1nc(N(C)O)nc(N(C)O)n1 | 8.71% (active)
N=c1sc(Cc2ccc(Cl)cc2)cn1CC(=O)c1ccc(F)cc1 | 33.7% (inactive)
Cc1ccc(-c2cc(-c3ccccc3C)[nH]c(=O)c2C#N)s1 | 98.7% (inactive)
O=C1/C(=C\c2c[nH]c3ccccc23)c2ccccc2N1c1c(Cl)cccc1Cl | -89.5% (active)
COc1ccc(C2C(c3nn[nH]n3)=C(N)Oc3c2ccc2ccccc32)cc1 (stereo unspecified) | 53.7% (inactive)
CCCCCCCOc1c(OC)cc(C2CC(=O)Nc3c2c(C)nn3-c2nc3ccccc3[nH]2)cc1OC (stereo unspecified) | -26.8% (active)
Cc1c(C(=O)OC(=NC2CCCCC2)NC2CCCCC2)sc2c1c(=O)nc1c(C#N)n[nH]n12 | 112% (inactive)
C[n+]1cccc(CC(=O)NO)c1 | 101% (inactive)
c1c[nH]c(CNC2CCCCC2)c1 | 105% (inactive)
N#C/C(=C\c1ccc(Br)cc1)n1nnc2cc(F)c(F)cc21 | 30.5% (inactive)
CC1(C)CC[C@]2(C(=O)N3CCOCC3)CC[C@]3(C)C(=CC[C@@H]4[C@@]5(C)CC[C@H](OC(=O)c6cccnc6)C(C)(C)[C@@H]5CC[C@]43C)[C@@H]2C1 | 18.3% (inactive)
O=C(c1ccccc1)c1c(/C=C/c2ccccc2)nc2ccccc2c1/C=C/c1ccc(Br)cc1 | 106% (inactive)
O=C(COc1ccc(/C=C2\Oc3ccccc3C2=O)cc1)Nc1nc2c(s1)CCCC2 | 99.5% (inactive)
Cc1ccc(Cl)c(NS(=O)(=O)c2ccc(-c3cnc(C4CC4)o3)cc2)c1 | 14.3% (inactive)
Cc1ccc2nc(C)c(-c3nnc(SCc4ccc(C#N)cc4)o3)n2c1 | 102% (inactive)
CC1=C(SCCC(=O)OC(C[Se]C2=C(C)C(=O)c3ccccc3C2=O)C(=O)NCCCCCC(=O)OCc2ccccc2)C(=O)c2ccccc2C1=O (stereo unspecified) | 10.9% (inactive)

SMILES | growth
NNC(=O)c1nc(N)n(-c2ccc(S(N)(=O)=O)cc2)n1 | 105% (inactive)
Cn1c(=O)c2[nH]c(NN)nc2n(C)c1=O | 101% (inactive)
O=C(/C=C/c1cccc(O)c1)c1cccc(-n2cc(-c3ccc4ccccc4c3)[nH]c2=O)c1 | -9.23% (active)
O=C(/C=C/c1ccco1)c1ccc(Nc2nc(Nc3ccc(F)cc3)nc(Nc3ccc(Cl)cc3)n2)cc1 | 61.7% (inactive)
O=C1OC(c2nc3ccccc3s2)=C/C1=C\c1ccc(O)cc1 | 101% (inactive)
COc1ccc(-c2c(N)n[nH]c2-c2ccc(Cl)cc2O)cc1OC | 94.5% (inactive)
O=C(Nc1cccc(Cl)c1)c1cc(N=Nc2ccc([N+](=O)[O-])cc2Cl)ccc1O | 39.6% (inactive)
CCN(CC)CCN1C(=O)c2c(c(C)c3c(oc4cc(O)ccc43)c2C)C1=O | -69% (active)
CNC(=O)c1cc(Oc2ccc3nc(Nc4ccc(Cl)c(C(F)(F)F)c4)ccc3c2)ccn1 | 55.8% (inactive)
CCCc1cc2c(=O)c(C(=O)OC)c[nH]c2cc1N(CC)CC | 102% (inactive)
COc1cc(/C=N/NC(=O)Cn2c(C(C)C)nc3ccccc32)ccc1O | 97.7% (inactive)
COc1ccc(C(=O)COc2ccc(/C=C3\Oc4ccccc4C3=O)cc2)cc1 | 102% (inactive)
CCN(CCNc1ccc(C)c2sc3ccccc3c(=O)c12)CC(C)(C)O | 30.3% (inactive)
O=C(CSc1nnc(-c2ccc(NC(=O)c3cccnc3)cc2)o1)N[C@@H](Cc1ccc(O)cc1)C(=O)O | 111% (inactive)
CN(C)c1ccc(/C=C/C(=O)c2cccc(Nc3nc(Nc4ccccc4)nc(Nc4ccccc4)n3)c2)cc1 | 98.4% (inactive)
N#C/C(=C\c1ccc(-c2ccccc2F)o1)c1nc(-c2ccco2)cs1 | 95.1% (inactive)
Cc1ccc(C(=O)CSc2nc(-c3ccc(Br)cc3)c(C#N)c(=O)[nH]2)cc1 | 102% (inactive)
COc1ccc(-c2nc3sccn3c2-c2cc(-c3cc(OC)c(OC)c(OC)c3)on2)cc1 | 78.3% (inactive)
c1ccc(-c2nc([P+](c3ccccc3)(c3ccccc3)c3ccccc3)c(N3CCOCC3)o2)cc1 | 10.1% (inactive)

system: HOP-92 NSCLC; assay: as above; settings: 10 µM unless noted

SMILES | growth
CC(C)CCC[C@@H](C)[C@H]1CC[C@H]2[C@@H](Nc3ccc(O)cc3)CCC[C@]12C | 136% (inactive)
O=C(Nc1ccccc1)Nc1cccc(Oc2nnc(Cl)c3ccccc23)c1 | -7.51% (active)
CCCCNC(=O)Oc1ccc2c(=O)c3sc4c(=O)c5ccccc5c(=O)c4c3c(=O)c2c1 | -30.4% (active)
COc1nc(N(C)O)nc(N(C)O)n1 | 52.8% (inactive)
N=c1sc(Cc2ccc(Cl)cc2)cn1CC(=O)c1ccc(F)cc1 | 109% (inactive)
Cc1ccc(-c2cc(-c3ccccc3C)[nH]c(=O)c2C#N)s1 | 54% (inactive)
O=C1/C(=C\c2c[nH]c3ccccc23)c2ccccc2N1c1c(Cl)cccc1Cl | -13.7% (active)
COc1ccc(C2C(c3nn[nH]n3)=C(N)Oc3c2ccc2ccccc32)cc1 (stereo unspecified) | 77.1% (inactive)
CCCCCCCOc1c(OC)cc(C2CC(=O)Nc3c2c(C)nn3-c2nc3ccccc3[nH]2)cc1OC (stereo unspecified) | -8.34% (active)
Cc1c(C(=O)OC(=NC2CCCCC2)NC2CCCCC2)sc2c1c(=O)nc1c(C#N)n[nH]n12 | -16.8% (active)
C[n+]1cccc(CC(=O)NO)c1 | 82.5% (inactive)
c1c[nH]c(CNC2CCCCC2)c1 | 72.9% (inactive)
N#C/C(=C\c1ccc(Br)cc1)n1nnc2cc(F)c(F)cc21 | -9.69% (active)
CC1(C)CC[C@]2(C(=O)N3CCOCC3)CC[C@]3(C)C(=CC[C@@H]4[C@@]5(C)CC[C@H](OC(=O)c6cccnc6)C(C)(C)[C@@H]5CC[C@]43C)[C@@H]2C1 | 66.4% (inactive)
O=C(c1ccccc1)c1c(/C=C/c2ccccc2)nc2ccccc2c1/C=C/c1ccc(Br)cc1 | 98.3% (inactive)
O=C(COc1ccc(/C=C2\Oc3ccccc3C2=O)cc1)Nc1nc2c(s1)CCCC2 | -90.1% (active)
Cc1ccc(Cl)c(NS(=O)(=O)c2ccc(-c3cnc(C4CC4)o3)cc2)c1 | 73.9% (inactive)
Cc1ccc2nc(C)c(-c3nnc(SCc4ccc(C#N)cc4)o3)n2c1 | 104% (inactive)
CC1=C(SCCC(=O)OC(C[Se]C2=C(C)C(=O)c3ccccc3C2=O)C(=O)NCCCCCC(=O)OCc2ccccc2)C(=O)c2ccccc2C1=O (stereo unspecified) | 58.4% (inactive)

SMILES | growth
NNC(=O)c1nc(N)n(-c2ccc(S(N)(=O)=O)cc2)n1 | 74.2% (inactive)
Cn1c(=O)c2[nH]c(NN)nc2n(C)c1=O | 95.7% (inactive)
O=C(/C=C/c1cccc(O)c1)c1cccc(-n2cc(-c3ccc4ccccc4c3)[nH]c2=O)c1 | 42.6% (inactive)
O=C(/C=C/c1ccco1)c1ccc(Nc2nc(Nc3ccc(F)cc3)nc(Nc3ccc(Cl)cc3)n2)cc1 | 44.2% (inactive)
O=C1OC(c2nc3ccccc3s2)=C/C1=C\c1ccc(O)cc1 | 87.9% (inactive)
COc1ccc(-c2c(N)n[nH]c2-c2ccc(Cl)cc2O)cc1OC | 69.2% (inactive)
O=C(Nc1cccc(Cl)c1)c1cc(N=Nc2ccc([N+](=O)[O-])cc2Cl)ccc1O | 28.3% (inactive)
CCN(CC)CCN1C(=O)c2c(c(C)c3c(oc4cc(O)ccc43)c2C)C1=O | 72.1% (inactive)
CNC(=O)c1cc(Oc2ccc3nc(Nc4ccc(Cl)c(C(F)(F)F)c4)ccc3c2)ccn1 | 59.2% (inactive)
CCCc1cc2c(=O)c(C(=O)OC)c[nH]c2cc1N(CC)CC | 111% (inactive)
COc1cc(/C=N/NC(=O)Cn2c(C(C)C)nc3ccccc32)ccc1O | 82.3% (inactive)
COc1ccc(C(=O)COc2ccc(/C=C3\Oc4ccccc4C3=O)cc2)cc1 | 75.8% (inactive)
CCN(CCNc1ccc(C)c2sc3ccccc3c(=O)c12)CC(C)(C)O | 50.9% (inactive)
O=C(CSc1nnc(-c2ccc(NC(=O)c3cccnc3)cc2)o1)N[C@@H](Cc1ccc(O)cc1)C(=O)O | 96.3% (inactive)
CN(C)c1ccc(/C=C/C(=O)c2cccc(Nc3nc(Nc4ccccc4)nc(Nc4ccccc4)n3)c2)cc1 | 46.9% (inactive)
N#C/C(=C\c1ccc(-c2ccccc2F)o1)c1nc(-c2ccco2)cs1 | 85.7% (inactive)
Cc1ccc(C(=O)CSc2nc(-c3ccc(Br)cc3)c(C#N)c(=O)[nH]2)cc1 | 92.2% (inactive)
COc1ccc(-c2nc3sccn3c2-c2cc(-c3cc(OC)c(OC)c(OC)c3)on2)cc1 | -17.4% (active)
c1ccc(-c2nc([P+](c3ccccc3)(c3ccccc3)c3ccccc3)c(N3CCOCC3)o2)cc1 | -21.4% (active)
